Among the data in PubChem BioAssay (Tox21) are Potency values, retold here.

Inconclusive results are not listed. Calls of active or inactive are those of the source. Unless noted, the call rests on the fitted dose curve; in most records, active means well fitted curve in the direction sought with a large enough effect in the repeat runs; inconclusive means weak or mixed curves; inactive means no such curve, though single readings can be large; an effect the other way counts as inactive or inconclusive.

Test [1] can be described thus: qHTS assay to identify small molecule agonists of the peroxisome proliferator-activated receptor delta (PPARd) signaling pathway - cell viability counter screen (AID 743211). Further: nearly all actives have a fitted effect of over 55% in size. Further: potency means the concentration at half of the fitted maximal effect. An outline of the steps: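 In the same wells used for beta-lactamase reporter measurement, cytotoxicity is scored by CellTiter-Glo. HEK293H PPARd-bla cells receive compound for 17 h at 37C following a 5 h settling period.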

Test [2] addresses Peroxisome proliferator-activated receptor delta (Homo sapiens) (UniProt Q03181). Briefly: qHTS assay to identify small molecule agonists of the peroxisome proliferator-activated receptor delta (PPARd) signaling pathway (AID 743212; calls by dose curve; further: potency means the concentration at half of the fitted maximal effect). A digest of the protocol:
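HEK293H PPARd-bla cells; 5 h preincubation 37 C/5% CO2; compound (DMSO) 37 C; LiveBLAzer B/G FRET substrate 2 h RT; fluorescence intensity.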

A short description of test [3]: qHTS assay to identify small molecule antagonists of the peroxisome proliferator-activated receptor delta (PPARd) signaling pathway - cell viability counter screen (AID 743213). Further: nearly all actives have a fitted effect of over 50% in size. Further: potency means the concentration at half of the fitted maximal effect. A digest of the protocol: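 PPARd-bla HEK293H cells (3000/well) got compound plus 300 nM L165041 agonist for 17 h at 37 C. Viability in the same wells came from CellTiter-Glo luminescence after 30 min at room temperature.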

Test [4] deals with Peroxisome proliferator-activated receptor delta (Homo sapiens) (UniProt Q03181). In words: qHTS assay to identify small molecule antagonists of the peroxisome proliferator-activated receptor delta (PPARd) signaling pathway (AID 743215; active means well fitted inhibition curve with a large enough effect in the signal ratio in the repeat runs, not every such curve was filed as active; the % refers to the signal ratio;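 further: cells stimulated with agonist L165041 at 300 nM final during compound exposure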; further: potency means the concentration at half of the fitted maximal effect). A digest of the protocol: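 Read-out is beta-lactamase FRET fluorescence, measured 2 h after substrate addition at room temperature. Beforehand, UAS-bla HEK293H cells carrying the PPARd reporter were exposed to compounds with L165041 at 300 nM final for 17 h at 37 C.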
Sequence of Peroxisome proliferator-activated receptor delta (Homo sapiens) (Q03181 whole entry, looked up): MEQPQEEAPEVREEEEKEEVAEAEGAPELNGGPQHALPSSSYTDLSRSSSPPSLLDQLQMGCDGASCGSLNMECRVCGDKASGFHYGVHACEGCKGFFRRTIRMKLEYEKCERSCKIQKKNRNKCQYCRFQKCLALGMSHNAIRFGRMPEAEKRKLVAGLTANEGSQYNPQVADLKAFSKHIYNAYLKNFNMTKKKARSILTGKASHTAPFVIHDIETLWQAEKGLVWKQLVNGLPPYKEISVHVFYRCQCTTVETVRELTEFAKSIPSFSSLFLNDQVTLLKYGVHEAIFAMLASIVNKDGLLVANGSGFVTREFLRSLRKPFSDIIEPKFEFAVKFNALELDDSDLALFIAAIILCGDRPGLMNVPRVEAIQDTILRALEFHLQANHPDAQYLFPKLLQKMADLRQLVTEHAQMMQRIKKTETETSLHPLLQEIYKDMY

Test [5] has as its target Bile acid receptor (Homo sapiens) (UniProt Q96RI1). Briefly: qHTS assay to identify small molecule antagonists of the farnesoid-X-receptor (FXR) signaling pathway (AID 743217; active means well fitted inhibition curve with a large enough effect in the signal ratio in the repeat runs, not every such curve was filed as active; the % refers to the signal ratio; further: potency means the concentration at half of the fitted maximal effect). An outline of the steps:
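HEK 293T FXR-UAS-bla, 5000 cells/well; compound + CDCA 50 uM final; 16 h, 37 °C; B/G FRET substrate 2 h RT; fluorescence.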

The nature of test [6]: qHTS assay to identify small molecule agonists of the farnesoid-X-receptor (FXR) signaling pathway - cell viability counter screen (AID 743218). Further: nearly all actives have a fitted effect of over 45% in size. Further: potency means the concentration at half of the fitted maximal effect. An outline of the steps:
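HEK 293T FXR-bla cells; 5 h pre-incubation, 16 h compound exposure at 37 C; LiveBLAzer substrate 2 h RT, then CellTiter-Glo 30 min RT, luminescence.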

Test [7] deals with Bile acid receptor (Homo sapiens) (UniProt Q96RI1). In words: qHTS assay to identify small molecule agonists of the farnesoid-X-receptor (FXR) signaling pathway (AID 743220; active means well fitted activation curve with a large enough effect in the signal ratio in the repeat runs, not every such curve was filed as active; the % refers to the signal ratio). An outline of the steps:
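Beta-lactamase reporter under UAS control in GeneBLAzer FXR HEK 293T cells (5000/well) measured with LiveBLAzer FRET substrate after 2 h at room temperature. Compound exposure lasted 16 h at 37C.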

Test [8] in a line: qHTS assay to identify small molecule antagonists of the farnesoid-X-receptor (FXR) signaling pathway - cell viability counter screen (AID 743221; active means well fitted cell-killing curve with a large enough effect in the repeat runs, not every such curve was filed as active; further: nearly all actives have a fitted effect of over 50% in size). An outline of the steps:
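Here viability was scored by luminescence after CellTiter-Glo addition to wells already read for beta-lactamase. Prior treatment: compound plus CDCA (50 uM final), 16 h, 37 C, HEK 293T FXR-bla cells.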

Test [9] has as its target Vitamin D3 receptor (Homo sapiens) (UniProt P11473). In words: qHTS assay to identify small molecule agonists of the vitamin D receptor (VDR) signaling pathway (AID 743222; calls by dose curve). A digest of the protocol: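 VDR-bla cells, 2,000/well; 4 h preincubation 37C; cpd (DMSO) 16 h; LiveBLAzer B/G substrate 2 h RT; fluorescence intensity read.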
For test [10] the target is unchanged. Briefly: qHTS assay to identify small molecule antagonists of the vitamin D receptor (VDR) signaling pathway (AID 743223; active means well fitted inhibition curve with a large enough effect in the signal ratio in the repeat runs, not every such curve was filed as active; the % refers to the signal ratio; further: potency means the concentration at half of the fitted maximal effect). An outline of the steps: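 Inhibition of agonist-driven VDR signalling is scored in VDR-bla cells: 3 nM final 1alpha,25-dihydroxyvitamin D3 plus compound, 16 h at 37C, then beta-lactamase detection by FRET substrate fluorescence after 2 h.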

Sequence of Vitamin D3 receptor (Homo sapiens) (P11473 whole entry, looked up): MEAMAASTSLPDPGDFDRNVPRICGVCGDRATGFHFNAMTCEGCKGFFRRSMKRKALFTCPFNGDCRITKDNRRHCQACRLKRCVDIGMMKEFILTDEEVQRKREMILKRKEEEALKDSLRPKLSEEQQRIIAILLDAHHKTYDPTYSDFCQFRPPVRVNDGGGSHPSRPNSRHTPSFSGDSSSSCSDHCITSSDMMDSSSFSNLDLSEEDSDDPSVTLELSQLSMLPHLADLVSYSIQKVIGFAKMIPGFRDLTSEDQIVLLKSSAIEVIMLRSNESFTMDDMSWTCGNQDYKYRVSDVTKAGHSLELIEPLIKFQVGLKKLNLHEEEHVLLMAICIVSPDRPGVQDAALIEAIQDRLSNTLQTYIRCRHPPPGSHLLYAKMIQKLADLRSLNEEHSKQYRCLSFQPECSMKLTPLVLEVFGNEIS
Sequence of Bile acid receptor (Homo sapiens) (Q96RI1 whole entry, looked up): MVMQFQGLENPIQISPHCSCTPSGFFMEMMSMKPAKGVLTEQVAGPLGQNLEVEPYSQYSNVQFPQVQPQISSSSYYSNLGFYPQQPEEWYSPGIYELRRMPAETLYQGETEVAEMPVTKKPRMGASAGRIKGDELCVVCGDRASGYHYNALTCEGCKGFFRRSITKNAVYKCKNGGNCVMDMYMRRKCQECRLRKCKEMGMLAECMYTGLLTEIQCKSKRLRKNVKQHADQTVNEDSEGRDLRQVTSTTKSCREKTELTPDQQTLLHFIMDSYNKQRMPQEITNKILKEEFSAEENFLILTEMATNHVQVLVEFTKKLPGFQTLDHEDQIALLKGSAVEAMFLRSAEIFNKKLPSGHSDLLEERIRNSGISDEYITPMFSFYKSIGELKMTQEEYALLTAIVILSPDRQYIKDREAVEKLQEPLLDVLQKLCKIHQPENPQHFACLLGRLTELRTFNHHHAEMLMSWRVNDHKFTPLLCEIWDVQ

With `CC(C)C[C@H](NC(=O)[C@H](CCc1ccccc1)NC(=O)CN1CCOCC1)C(=O)N[C@@H](Cc1ccccc1)C(=O)N[C@@H](CC(C)C)C(=O)[C@@]1(C)CO1`, the Potency in test [1] is 0.237 µM (active).
Turning to `CC(=O)Nc1ccc(C)cc1C`, the Potency entry in test [1], in test [2], in test [3], in test [4], in test [5] and in [6] was “inactive” in each case. Also, the Potency entry in test [7], in test [8], in test [9] and in [10] was “inactive” throughout.
On to `Cc1ccc(CO)cc1`, for which the Potency entry in test [1], in test [2], in [3], in test [4], in test [5] and in test [6] was “inactive” throughout. Moreover, the Potency result in [7], in [8], in test [9] and in test [10] was “inactive” each time.
`c1ccc2sc(SN(C3CCCCC3)C3CCCCC3)nc2c1`: the Potency result in [1], in test [2], in test [3], in test [4], in test [5] and in [6] was “inactive” each time. Moreover, the Potency entry in [7], in test [9] and in [10] was “inactive” throughout.
Take `COc1ccc(OC(=O)N(CC(=O)O)Cc2ccc(OCCc3nc(-c4ccccc4)oc3C)cc2)cc1`: the Potency entry in [1], in [3], in test [4], in [5], in [6] and in test [10] was “inactive” each time. The Potency in test [2] is 8.41 µM (active).
For the compound `CC(=O)Oc1ccc([N+](=O)[O-])cc1CCl`, the Potency result in test [1], in test [2], in test [3], in test [4], in test [5] and in test [7] was “inactive” in each case. For the same compound, the Potency result in test [8] is “inactive”.
`O=C1c2ccccc2C(=O)c2c(O)c(O)cc(O)c21`: the Potency entry in test [1], in test [2], in [3], in test [4], in [5] and in [6] was “inactive” in each case. Moreover, the Potency result in test [7], in test [8], in test [9] and in [10] was “inactive” throughout.
On to `C=COCC(C)C`, for which the Potency entry in test [1], in test [2], in [3], in [4], in test [5] and in [6] was “inactive” throughout. Moreover, the Potency result in test [7], in test [8], in test [9] and in [10] was “inactive” throughout.
Consider `CCC(C)(C)OC`, for which the Potency entry in test [1], in test [2], in test [3], in test [4], in [5] and in test [6] was “inactive” throughout. In addition, the Potency result in [7] and in test [8] was “inactive” throughout.
`Oc1cccc(Nc2ccccc2)c1`: the Potency entry in [1], in test [2], in [3], in [4], in [5] and in test [6] was “inactive” each time. Moreover, the Potency result in test [7] and in [8] was “inactive” throughout.
`NCCNCCO`: the Potency entry in test [1], in test [2], in [3], in test [4], in test [5] and in test [6] was “inactive” each time. The Potency entry in test [7], in test [8] and in [10] was “inactive” in each case.
On to `COc1cc(C(=O)NC2CCN(C)CC2)ccc1Nc1ncc2c(n1)N(C1CCCC1)CC(F)(F)C(=O)N2C`, for which the Potency in test [1] was 11.3 µM (active); in test [3], 7.11 µM (active); in test [4] it was 14.2 µM (active); in test [5], 22.5 µM (active); in [6] it was 17.9 µM (active); in [10], 6.34 µM (active). Further, the Potency entry in test [2] and in test [9] was “inactive” throughout.
`CC(C)(C)C(=O)C(=O)O`: the Potency result in [1], in test [2], in test [3], in test [4], in test [5] and in test [6] was “inactive” in each case. Moreover, the Potency result in test [7] was “inactive”.
In the case of `Clc1cc(Cl)nc(Cl)n1`, the Potency result in test [1], in [2], in [3], in test [4], in [5] and in [6] was “inactive” in each case. The Potency entry in test [7], in test [8], in test [9] and in test [10] was “inactive” each time.
On to `Cc1ccccc1N=C(N)Nc1ccccc1C`, for which the Potency result in [1], in [2], in test [3], in test [4], in test [5] and in [6] was “inactive” each time. The Potency result in test [7], in [8], in [9] and in test [10] was “inactive” each time.
In the case of `C1COC1`, the Potency result in test [1], in test [2], in [3], in [4], in test [5] and in test [6] was “inactive” throughout. For the same compound, the Potency entry in test [7], in [8] and in [10] was “inactive” each time.
Regarding `Cc1cc(C)c(N)cc1C`, the Potency entry in test [1], in test [2], in test [3], in test [4], in [5] and in [6] was “inactive” in each case. For the same compound, the Potency entry in test [7], in test [8], in [9] and in test [10] was “inactive” throughout.
For `Cc1cc(O)ccc1O`, the Potency result in test [1], in test [2], in test [3], in test [4], in test [5] and in test [7] was “inactive” each time. The Potency result in test [8] and in test [10] was “inactive” each time.
Turning to `Cc1ccccc1S`, the Potency entry in [1], in test [2], in test [3], in [4], in [5] and in [6] was “inactive” throughout. For the same compound, the Potency entry in test [7] and in test [10] was “inactive” throughout.
As to `CC(C)=CC(=O)C=C(C)C`, the Potency entry in [1], in test [2], in test [3], in [4], in test [5] and in test [6] was “inactive” each time. The Potency result in test [7], in [8], in test [9] and in test [10] was “inactive” in each case.
With `CCCCCCCCOc1ccc(C(=O)O)cc1`, the Potency result in test [1], in test [3], in test [4], in test [5], in test [6] and in test [8] was “inactive” throughout. In [10], the Potency entry is “inactive”. Moreover, the Potency in test [2] is 7.67 µM (active).
Consider `Cc1cc(C)cc(N)c1`, for which the Potency entry in [1], in [2], in [3], in test [4], in test [5] and in [6] was “inactive” throughout. Moreover, the Potency result in test [7] and in test [10] was “inactive” each time.
With `CCOC(=O)OC(C)OC(=O)[C@@H]1N2C(=O)[C@@H](NC(=O)[C@H](N)c3ccccc3)[C@H]2SC1(C)C` (stereo partly specified), the Potency entry in test [1], in test [2], in test [3], in test [4], in test [5] and in test [6] was “inactive” throughout. Further, the Potency result in [7], in test [8], in test [9] and in test [10] was “inactive” throughout.
`C=C1C[C@@]23CC[C@H]4[C@@](C)(CCC[C@@]4(C)C(=O)O[C@@H]4O[C@H](CO)[C@@H](O)[C@H](O)[C@H]4O)[C@@H]2CC[C@]1(O[C@@H]1O[C@H](CO)[C@@H](O)[C@H](O[C@@H]2O[C@H](CO)[C@@H](O)[C@H](O)[C@H]2O)[C@H]1O[C@@H]1O[C@H](CO)[C@@H](O)[C@H](O)[C@H]1O)C3`: the Potency entry in [1], in [2], in [3], in test [4], in test [5] and in [6] was “inactive” in each case. The Potency result in [7], in test [8], in test [9] and in [10] was “inactive” in each case.
As to `CC(CCC(=O)O)C(=O)O` (stereo unspecified), the Potency entry in test [1], in test [2], in test [3], in [4], in test [5] and in test [6] was “inactive” throughout. The Potency entry in [7] is “inactive”.
On to `FC(F)(F)c1ccccc1Cl`, for which the Potency result in test [1], in test [2], in test [3], in [4], in test [5] and in test [6] was “inactive” each time. The Potency result in test [7], in [8] and in test [10] was “inactive” each time.
